Measured values: ChEMBL document CHEMBL1157539, “Thousands of chemical starting points for antimalarial lead identification” (Nature, 2010)

Key:
Format in all cases: functional
Plasmodium falciparum [1] = assay: GSK_TCMDC: Inhibition of Plasmodium falciparum 3D7 in whole red blood cells, using parasite LDH activity as an index of growth. Test compounds present at 2uM
Plasmodium falciparum [2] = assay: GSK_TCMDC: Inhibition of Plasmodium falciparum Dd2 in whole red blood cells, using parasite LDH activity as an index of growth. Test compounds present at 2uM
HepG2 = assay: GSK_TCMDC: Percent inhibition of human HepG2 cell line. Test compounds present at 10uM.

Work on `CCn1c(-c2nonc2N)nc2c(-c3cccc(NC(=O)Nc4cccc(Cl)c4)c3)ncc(OCCCN)c21.O=C(O)C(F)(F)F` yielded an Inhibition (Plasmodium falciparum [1]) of 91%, an Inhibition (Plasmodium falciparum [2]) of 78% and an Inhibition (HepG2) of 9%.

`CCCCCCN1CCC(NCc2ccc(C)cc2)CC1.O=C(O)C(F)(F)F` showed an Inhibition (Plasmodium falciparum [1]) of 93%, an Inhibition (Plasmodium falciparum [2]) of 4% and an Inhibition (HepG2) of 16%.

Compound `Cc1cc(Cl)c(S(=O)(=O)N2CCc3ccccc32)cc1OCC(=O)NC1CCCCC1` has an Inhibition (Plasmodium falciparum [1]) of 100%, an Inhibition (Plasmodium falciparum [2]) of 93% and an Inhibition (HepG2) of 28%.

Compound `CN(c1ccccc1)c1ccnc(NC(=N)Nc2ccc(Cl)cc2)n1` has an Inhibition (Plasmodium falciparum [1]) of 87%, an Inhibition (Plasmodium falciparum [2]) of 6% and an Inhibition (HepG2) of 30%.

`COc1ccc2nccc([C@@H](O)CN3CCC(NCc4ccc5scnc5c4)CC3)c2c1.O=C(O)C(=O)O` gave an Inhibition (Plasmodium falciparum [1]) of 100%, an Inhibition (Plasmodium falciparum [2]) of 93% and an Inhibition (HepG2) of 17%.

In the case of `Cl.N=C(N)Nc1ccc(OCCCCCOc2ccc(NC(=N)N)c(Cl)c2)cc1Cl`, the Inhibition (Plasmodium falciparum [1]) is reported as 92%, the Inhibition (Plasmodium falciparum [2]) is reported as 92% and the Inhibition (HepG2) is reported as 18%.

With `Cc1cc(-c2ccc3c(c2)CCN(CCC2CCC(NC(=O)/C=C/c4ccccc4F)CC2)CC3)on1.Cl` (centres undefined) the Inhibition (Plasmodium falciparum [1]) was 94%, the Inhibition (Plasmodium falciparum [2]) was 13% and the Inhibition (HepG2) was 26%.

`Nc1ccc2[nH]cc(C3CCN(CC4CCC(NC(=O)/C=C/c5ccccc5Cl)CC4)CC3)c2n1` (centres undefined) was tested, and the Inhibition (Plasmodium falciparum [1]) was 100%, the Inhibition (Plasmodium falciparum [2]) was 45% and the Inhibition (HepG2) was 7%.

In the case of `COc1cc(Cc2cnc(N)nc2N)c2c(c1OC)OC(C)C=C2` (centres undefined), the Inhibition (Plasmodium falciparum [1]) is reported as 87%, the Inhibition (Plasmodium falciparum [2]) is reported as 1% and the Inhibition (HepG2) is reported as 0%.

Compound `CN(CCS(C)(=O)=O)Cc1ccc(-c2ccc3ncnc(Nc4ccc(OCc5cccc(F)c5)c(Cl)c4)c3c2)o1.Cc1ccc(S(=O)(=O)O)cc1` has an Inhibition (Plasmodium falciparum [1]) of 100%, an Inhibition (Plasmodium falciparum [2]) of 65% and an Inhibition (HepG2) of 25%.

With `O=C(Nc1ccc(Cl)c(C(F)(F)F)c1)Nc1ccc(Cl)c(C(F)(F)F)c1` the Inhibition (Plasmodium falciparum [1]) was 94%, the Inhibition (Plasmodium falciparum [2]) was 96% and the Inhibition (HepG2) was 1%.

`O=C(CC1CCCCC1)NCC(NCCCNc1cc(=O)c2ccccc2[nH]1)c1cc(Br)cc(Br)c1` (centres undefined) gave an Inhibition (Plasmodium falciparum [1]) of 95%, an Inhibition (Plasmodium falciparum [2]) of 52% and an Inhibition (HepG2) of 8%.

Work on `CCCCCCN1CCN(Cc2cccc(NC(=O)c3cc4ccccc4o3)c2)CC1.O=C(O)C(F)(F)F` yielded an Inhibition (Plasmodium falciparum [1]) of 93%, an Inhibition (Plasmodium falciparum [2]) of 83% and an Inhibition (HepG2) of 20%.

`CN(C)c1nc2cc(-n3cnc4cc(-c5ccc(Cl)cc5)sc4c3=O)ccc2n1CCCN1CCCC1.O=C(O)C(F)(F)F` showed an Inhibition (Plasmodium falciparum [1]) of 97%, an Inhibition (Plasmodium falciparum [2]) of 73% and an Inhibition (HepG2) of 99%.

With `Cc1[nH]c(C)c(-c2ccc(CCc3ccc(F)cc3F)cc2)c(=O)c1Br` the Inhibition (Plasmodium falciparum [1]) was 97%, the Inhibition (Plasmodium falciparum [2]) was 98% and the Inhibition (HepG2) was 0%.

In the case of `Cc1csc(-c2nc(NCCc3c(C)noc3C)ncc2-c2ccsc2)n1`, the Inhibition (Plasmodium falciparum [1]) is reported as 90%, the Inhibition (Plasmodium falciparum [2]) is reported as 82% and the Inhibition (HepG2) is reported as 6%.

For `O=C(/C=C/c1cccc(Br)c1)NCCCCCN1CCC(c2c[nH]c3ccccc23)CC1`, the Inhibition (Plasmodium falciparum [1]) was 100%, the Inhibition (Plasmodium falciparum [2]) was 15% and the Inhibition (HepG2) was 38%.

`O=C(NC1CCCCN(Cc2ccccc2O)C1)c1cccc(C(F)(F)F)c1.O=C(O)C(F)(F)F` (centres undefined) gave an Inhibition (Plasmodium falciparum [1]) of 93%, an Inhibition (Plasmodium falciparum [2]) of 64% and an Inhibition (HepG2) of 0%.

`Fc1ccc(CNc2ccc3ncc(-c4cccnc4)n3n2)cc1` showed an Inhibition (Plasmodium falciparum [1]) of 87%, an Inhibition (Plasmodium falciparum [2]) of 7% and an Inhibition (HepG2) of 7%.

`O=C(Nc1ccc(C(=O)N(Cc2ccc3c(c2)OCO3)C2CCCC2)cc1)c1cccs1` was tested, and the Inhibition (Plasmodium falciparum [1]) was 97%, the Inhibition (Plasmodium falciparum [2]) was 95% and the Inhibition (HepG2) was 14%.

Work on `COc1ccccc1C1CC(c2ccc(Br)cc2)=NN1C(=O)c1ccccc1` (centres undefined) yielded an Inhibition (Plasmodium falciparum [1]) of 85%, an Inhibition (Plasmodium falciparum [2]) of 59% and an Inhibition (HepG2) of 12%.

For `CS(=O)(=O)c1ccc(-c2cnc(N)c(-c3ccc(O)cc3)c2)cc1`, the Inhibition (Plasmodium falciparum [1]) was 84%, the Inhibition (Plasmodium falciparum [2]) was 94% and the Inhibition (HepG2) was 38%.

`C[C@H](Cc1ccc(OCCCCCCOc2ccc(C[C@@H](C)NC(=O)[C@H](O)c3cccc(Cl)c3)cc2)cc1)NC[C@H](O)c1cccc(Cl)c1` was tested, and the Inhibition (Plasmodium falciparum [1]) was 99%, the Inhibition (Plasmodium falciparum [2]) was 99% and the Inhibition (HepG2) was 39%.

Compound `CC(=O)NCCNc1nccc(N2CCc3ncnc(Nc4ccc(OCc5cccc(F)c5)c(Cl)c4)c3C2)n1` has an Inhibition (Plasmodium falciparum [1]) of 100%, an Inhibition (Plasmodium falciparum [2]) of 100% and an Inhibition (HepG2) of 10%.

With `CCOc1cc2c(cc1OCC)C(c1cc(OC)c(O)cc1Cl)NCC2` (centres undefined) the Inhibition (Plasmodium falciparum [1]) was 100%, the Inhibition (Plasmodium falciparum [2]) was 97% and the Inhibition (HepG2) was 15%.

Compound `CCN(CCCN1CCCCC1)c1cc(C)nc(Nc2cccc3c2CCCC3)n1.O=C(O)C(F)(F)F` has an Inhibition (Plasmodium falciparum [1]) of 92%, an Inhibition (Plasmodium falciparum [2]) of 46% and an Inhibition (HepG2) of 60%.

`Cc1ccc2c(c1)c(C1CCN(C(=O)c3ccc([N+](=O)[O-])o3)CC1)cn2C` gave an Inhibition (Plasmodium falciparum [1]) of 97%, an Inhibition (Plasmodium falciparum [2]) of 76% and an Inhibition (HepG2) of 0%.

`Cc1cccc(-c2ccc3c(c2)CC(NCc2cccc(-n4ccnc4)c2)C3)c1` (centres undefined) gave an Inhibition (Plasmodium falciparum [1]) of 100%, an Inhibition (Plasmodium falciparum [2]) of 49% and an Inhibition (HepG2) of 11%.

With `O=C(Nc1ccc(Cn2ncc(N3CCCNCC3)c(Cl)c2=O)cc1)Nc1cc(C(F)(F)F)cc(C(F)(F)F)c1.O=C(O)C(F)(F)F` the Inhibition (Plasmodium falciparum [1]) was 100%, the Inhibition (Plasmodium falciparum [2]) was 29% and the Inhibition (HepG2) was 25%.

`COc1ccc2nccc([C@@H](O)CN3CCC(NCc4cc5ccc(Cl)cc5[nH]4)CC3)c2c1.O=C(O)C(=O)O` was tested, and the Inhibition (Plasmodium falciparum [1]) was 99%, the Inhibition (Plasmodium falciparum [2]) was 61% and the Inhibition (HepG2) was 30%.

With `CC(C)(C)NCc1cc(Nc2ccnc3cc(Cl)ccc23)ccc1F` the Inhibition (Plasmodium falciparum [1]) was 100%, the Inhibition (Plasmodium falciparum [2]) was 100% and the Inhibition (HepG2) was 21%.

`Clc1ccc(-c2[nH]c3ccccc3c2CN2CCC(N3CCCCC3)CC2)cc1` showed an Inhibition (Plasmodium falciparum [1]) of 93%, an Inhibition (Plasmodium falciparum [2]) of 15% and an Inhibition (HepG2) of 5%.

`O=C(Nc1ccc(-c2csc(-c3nc4ccccc4[nH]3)c2)cc1)Nc1ccc(F)c(F)c1F` was tested, and the Inhibition (Plasmodium falciparum [1]) was 100%, the Inhibition (Plasmodium falciparum [2]) was 64% and the Inhibition (HepG2) was 67%.
